The source made the active and inactive calls.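 How the source made its calls: active means ATP loss in HepG2 cells with fitted half-maximal concentration at most twice the top tested dose; inconclusive means flat curve showing moderate loss, or a poor fit; inactive means opposite effect, flat near zero, or weaker potency.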
Test: viability loss in HepG2 cells – cell-based, luminescence, dry powder, set 5, cytotoxicity control, dose response (AID 743185)

| Structure (SMILES) | outcome |
| --- | --- |
| O=C(N/N=C/c1c[nH]c2ccccc12)c1cccs1 | inactive |
| CSc1ccc(/C=N/NC(=O)c2ccc3nc[nH]c3c2)cc1 | inactive |
